{"source": "PubChem BioAssay AID588335", "about": "(The Scripps Research Institute Molecular Screening Center, 2011)", "note": "In all, about 360,000 compounds went through this assay and about 4,500 (1.2%) were called active. Rule as the data show it: active = inhibition above about 30%; inactive = the rest. The sample as a whole holds a higher share of actives than the screen did.", "data": [{"experiment": "inhibition of GDH and TPI enzymes – biochemical, absorbance, full deck, artefact control for M. tuberculosis FBA inhibitor project, primary screen (AID 588335);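 also: 0% = DMSO wells and 100% = wells lacking the enzyme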", "conditions": "GDH-TPI coupled enzyme counterscreen, NADH absorbance; at 4.8 µM; active compounds read high", "values": [{"smiles": "O=C(O)c1ccc(COCC(F)(F)F)cc1", "inhibition": "6.06% (inactive)"}, {"smiles": "COc1ccccc1/C=C/C=N/n1c(-c2ccc(Cl)cc2Cl)n[nH]c1=S", "inhibition": "34.7% (active)"}, {"smiles": "Cc1ccc(OCCCC(=O)Nc2ccc(N3CCOCC3)cc2)cc1", "inhibition": "-5.32% (inactive)"}, {"smiles": "O=C(COC(=O)c1ccccc1C(=O)c1ccccc1)c1ccco1", "inhibition": "-5.13% (inactive)"}, {"smiles": "COc1cc(OC)cc(-c2c(-c3cccs3)c3cc(-c4ccc(OC)nc4)ccc3n2C)c1", "inhibition": "23.8% (inactive)"}, {"smiles": "COCCN(CCOC)c1nc(N)c2c(N)nc3c(c2c1C#N)CC(=O)N3Cc1ccc(Cl)cc1", "inhibition": "13.7% (inactive)"}, {"smiles": "CCOc1cc(/C=N/NC(=O)c2cccc(S(=O)(=O)N3CCOCC3)c2)ccc1OCC(=O)N(C)C", "inhibition": "26.9% (inactive)"}, {"smiles": "C/C(=N\\NC(=O)c1cccc([N+](=O)[O-])c1)c1cccnc1", "inhibition": "3.57% (inactive)"}, {"smiles": "CC(C)(C)CC(C)(C)NCC(O)COCCOc1ccc(Br)cc1", "note": "(stereo not drawn)", "inhibition": "-7.87% (inactive)"}, {"smiles": "CC1(C)CC(N(Cc2ccccc2)C(=O)Cc2ccccc2)CCO1", "note": "(stereo not drawn)", "inhibition": "-7.26% (inactive)"}, {"smiles": "CCN(CC)c1ccc(NC(=O)CCc2nnc3ccc(N4CCCCC4)nn23)c(C)c1", "inhibition": "13.9% (inactive)"}, {"smiles": "O=C(NNS(=O)(=O)c1ccccc1C(F)(F)F)c1cc2ncc(C(F)(F)F)cc2s1", "inhibition": "12.3% (inactive)"}, {"smiles": "COc1ccc(N)cc1NC(=O)CN1CCOCC1", "inhibition": "-1.77% (inactive)"}, {"smiles": "COc1ccc(C(=O)N/N=C2\\CCS(=O)(=O)c3ccc(F)cc32)cc1OC", "inhibition": "32.9% (active)"}, {"smiles": "Cc1cc2c(C)nc(N/N=C/c3ccccc3)nc2o1", "inhibition": "28.5% (inactive)"}, {"smiles": "CN(C)c1ccc(/C=N/NC(=O)C(O)c2ccc(Br)cc2)cc1", "note": "(stereo not drawn)", "inhibition": "30.4% (inactive)"}, {"smiles": "O=c1c2ccccc2nc2n1C(CSCc1cccc(C(F)(F)F)c1)CS2", "note": "(stereo not drawn)", "inhibition": "32.9% (active)"}, {"smiles": "CC(C)(C)c1cc[n+](-c2[nH]c(=O)sc2/C=N/N=C(\\[O-])c2ccccc2)cc1", "inhibition": "32.8% (active)"}, {"smiles": "CN1CCN(C(=O)/C(=C\\c2ccc3c(c2)OCO3)NC(=O)c2cccs2)CC1", "inhibition": "13.8% (inactive)"}, {"smiles": "COC(=O)C1(C)CC1(c1ccccc1)c1ccccc1", "note": "(stereo not drawn)", "inhibition": "4.61% (inactive)"}, {"smiles": "COc1ccc(CN(C)C(=O)c2cc(-c3ccc(C)cc3C)nc3ccccc23)c(OC)c1OC", "inhibition": "0% (inactive)"}, {"smiles": "O=C1N=C(N2CCc3ccccc3C2)S/C1=C\\c1ccc(O)cc1", "inhibition": "33.1% (active)"}, {"smiles": "CC(NC(=O)C(=O)N/N=C/c1ccc(Cl)cc1)c1ccccc1", "note": "(stereo not drawn)", "inhibition": "-6.35% (inactive)"}, {"smiles": "CS(=O)(=O)N1CCCC(C(=O)N2CCOCC2)C1", "note": "(stereo not drawn)", "inhibition": "5.31% (inactive)"}, {"smiles": "CCn1c(SCC(=O)Nc2ccc(Br)cc2)nc2sc3c(c2c1=O)CCN(C)C3", "inhibition": "6.95% (inactive)"}, {"smiles": "COc1cccc(NC(=O)COC(=O)/C=C/c2ccco2)c1", "inhibition": "6.67% (inactive)"}, {"smiles": "CC(C)=CCCC(C)CN1CCC(n2nccc2NC(=O)c2ccccc2)CC1", "note": "(stereo not drawn)", "inhibition": "-14.4% (inactive)"}, {"smiles": "O=C(NCCCn1ccnc1)/C(=C\\c1ccccc1F)NC(=O)c1ccccc1", "inhibition": "-0.75% (inactive)"}]}]}
